From PubChem BioAssay
Most compounds without a hit are left out; they make up all but 9.3% or so of the library.
ELG1 repair inh – ELG1-dependent DNA repair inhibition; Potency, µM (series often up to 46.1 µM), hits mostly inhibitors; hit rate 2.3% among 330,000; AID 504467; HEK293T ELG1-luciferase reporter, luminescence, 16 h; DNA damage induced by 5-fluorouridine; note: nearly all actives have a fitted effect of over 55% in size
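5-Fluorouridine DNA damage + compound/DMSO, 2,000 cells/well, 16 h, 37 °C/5% CO2. ONE-Glo, 30 min RT, luminescence. Readout = decrease in reporter signal.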
ELG1 genotox – inducers of genotoxicity in HEK293T ELG1-luciferase cells. hit rate 1.3% among 330,000. Potency, µM (highest dose often 46 µM), hits mostly activators. HEK293T ELG1-luciferase reporter, luminescence, 16 h; note: nearly all actives have a fitted effect of over 60% in size
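HEK293T cells expressing luciferase-tagged ELG1 were treated with compound or DMSO for 16 hr at 37°C. Luciferase activity was then read after 30 min with ONE-Glo at room temperature; rising signal flags genetic stress.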
NPC1 prom act – NPC1 promoter activation; Potency, µM (titrated, usually from 9.22 µM), most hits filed as activators; hit rate 2.4% among 320,000; Huh7 NPC1 promoter luciferase reporter, 24 h; note: nearly all actives have a fitted effect of over 60% in size
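Compounds in DMSO were transferred onto Huh7 NPC1-luciferase reporter cells pre-incubated 2 h; after 24 h at 37 °C, Amplite reagent was dispensed and luminescence recorded 10 min later.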
SMN2 splice up – increases expression of the SMN2 splice variant; HEK293 SMN2-luciferase splicing reporter, luminescence, 30-36 h; Potency, µM (highest dose often 46.1 µM), usual class: activators; hit rate 2.8% among 210,000; note: nearly all actives have a fitted effect of over 55% in size
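HEK293 cells carry an SMN2 minigene-luciferase reporter in which exon 7 inclusion puts luciferase in frame. Cells were seeded at 2000 cells/well, attached for 10-12 hours, then exposed to compounds for 30-36 hours at 37C before ONE-Glo luminescence.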
FLuc counter – inhibits or activates purified firefly luciferase, miR-21 counter-screen. Potency, µM (doses to about 57.5 µM), usual class: inhibitors. hit rate 6.9% among 360,000. purified FLuc, Km substrates, luminescence inhibition. AID 588342. P08659; note: nearly all actives have a fitted effect of over 55% in size
Target sequence (P08659 whole entry, looked up): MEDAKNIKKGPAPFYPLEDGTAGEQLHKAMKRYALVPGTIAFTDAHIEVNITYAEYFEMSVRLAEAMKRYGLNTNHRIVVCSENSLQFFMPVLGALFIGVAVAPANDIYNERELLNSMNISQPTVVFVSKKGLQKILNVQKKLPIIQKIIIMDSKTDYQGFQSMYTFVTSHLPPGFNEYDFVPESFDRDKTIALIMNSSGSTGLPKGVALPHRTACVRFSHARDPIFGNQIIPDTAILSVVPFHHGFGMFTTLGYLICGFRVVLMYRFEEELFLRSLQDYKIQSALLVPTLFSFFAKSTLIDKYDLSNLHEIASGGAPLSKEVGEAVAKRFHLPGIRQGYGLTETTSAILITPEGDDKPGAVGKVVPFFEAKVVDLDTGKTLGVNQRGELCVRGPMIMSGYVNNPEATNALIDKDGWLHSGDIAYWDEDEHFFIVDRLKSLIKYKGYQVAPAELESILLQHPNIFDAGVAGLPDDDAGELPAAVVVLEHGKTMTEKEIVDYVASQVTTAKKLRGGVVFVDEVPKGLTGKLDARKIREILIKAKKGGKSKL
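Purified P. pyralis luciferase, 10 nM final, with Km-level 10 uM D-luciferin and 10 uM ATP in 50 mM Tris acetate pH 7.5, 10 mM Mg acetate, 0.01% Tween-20, 0.05% BSA; 6-point qHTS titration about 60 µM downward; luminescence read.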
Rab9 promoter act – Rab9 promoter activation; Huh7 Rab9 promoter-luciferase reporter, luminescence, 24 h; Potency, µM (doses to about 9.22 µM), most hits filed as activators; hit rate 2.8% among 320,000; AID 485297; note: nearly all actives have a fitted effect of over 60% in size
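Luminescence from Amplite-detected luciferase (10 minutes, ambient) reports Rab9 promoter activation. Before that, stable Rab9-luciferase Huh7 cells (1500/well, reduced-serum OP-MEM I plus 10% FBS) were exposed to compound for 24 hours at 37C.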
ELG1 FLuc counter – luciferase inhibition in cell-free luciferin readout for ELG1 hits. shares compounds with ELG1 repair inh. cell-free firefly luciferase luminescence counter-screen, ViewLux. Potency, µM (doses to about 46.1 µM), hits mostly inhibitors. hit rate 3% among 350. AID 624247
ELG1 Luc conf – human ELG1 repair inhibition, luciferase-tagged ELG1 confirmation | shares compounds with ELG1 repair inh | HEK293T ELG1-luciferase levels, luminescence; cells co-treated with 5-fluorouridine | Potency, µM (top dose mostly 46.1 µM), hits mostly inhibitors | hit rate 68% among 670 | AID 624248; note: nearly all actives have a fitted effect of over 55% in size
ELG1 MMS Luc – inhibits ELG1-dependent repair under MMS stimulation in HEK293T cells; AID 624249; hit rate 53% among 670; Potency, µM (doses to about 46.1 µM), usual class: inhibitors; shares compounds with ELG1 repair inh; HEK293T luciferase-tagged ELG1 level, MMS stimulated; note: nearly all actives have a fitted effect of over 60% in size
ELG1 5FU viab – confirmation of ELG1 repair inhibitors: viability with 5FU. shares compounds with ELG1 repair inh. cell viability with 5-FU, ELG1-dependent repair. Potency, µM (titrated, usually from 46.1 µM), most hits filed as cytotoxic. 670 tested, under 10 active;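 note: ELG1-luc HEK293T cells cotreated with 5-fluorouridine at 10 µM final; viability measured 16 h after compound addition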
ELG1 MMS cell – confirmation of ELG1 repair inhibitors: viability with MMS. shares compounds with ELG1 repair inh. Cell viability with MMS, ELG1-dependent DNA repair. Potency, µM (series often up to 46.1 µM), most hits filed as cytotoxic. hit rate 33% among 670. AID 624251;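 note: ELG1-luc HEK293T cells co-treated with 10 µM MMS; viability read 16 h after compound addition; nearly all actives have a fitted effect of over 60% in size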
Cell viab unstim – counter-screen for ELG1 repair inhibitors: unstimulated cell viability. cell viability counter-screen, unstimulated, luminescence. Potency, µM (titrated, usually from 45.9 µM), most hits filed as cytotoxic. hit rate 8% among 900. shares compounds with ELG1 repair inh. AID 624252;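 note: compound exposure lasted 16 hours before reading; nearly all actives have a fitted effect of over 55% in size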
FLuc biochem – firefly luciferase inhibition counter-screen; purified firefly luciferase, luminescence counter-screen; AID 624253; hit rate 10% among 350; shares compounds with ELG1 repair inh; Potency, µM (doses to about 57.5 µM), usual class: inhibitors
A number is an active result; – = inactive; ? = inconclusive; · = no result shown; [ ] = remark or other dose. Calls come from the whole dose curve; as a rule, active = well fitted curve in the direction sought with a large enough effect; inconclusive = small, poorly fitted or top-dose-only effect, or another doubt; inactive = no such curve, though single readings can be large; an effect the other way counts as inactive or inconclusive.

SMILES	ELG1 repair inh	ELG1 genotox	NPC1 prom act	SMN2 splice up	FLuc counter	Rab9 promoter act	ELG1 Luc conf	ELG1 MMS Luc	ELG1 5FU viab	ELG1 MMS cell	Cell viab unstim	others
CC(=O)N(C)c1ccc(/C=C2\C=Cc3ccccc32)cc1	·	·	·	·	·	·	·	·	·	·	?	ELG1 FLuc counter=–;FLuc biochem=0.231µM
N/C(=C/C(=O)c1ccccc1O)C(F)(F)F	–	–	–	–	?	–	·	·	·	·	·
O=C1CC(N2CCN(c3ccccn3)CC2)C(=O)N1CC(c1ccccc1)c1ccccc1 (stereo unspecified)	4.11µM	–	–	–	–	–	28.1µM	?	–	?	?
CC(=O)N1CCC(C(=O)N2CCN(S(=O)(=O)c3cccs3)CC2)CC1	–	–	–	·	–	–	·	·	·	·	·
COc1cc(NC(=O)C2CCCN(c3ncnc4c3nc3n4CCCCC3)C2)cc(OC)c1OC (stereo unspecified)	1.8µM	–	–	·	–	–	4.5µM	–	?	–	–	ELG1 FLuc counter=–;FLuc biochem=–
N#CCCN(C(=O)COC(=O)c1n[nH]c2ccccc12)c1ccccc1	–	–	·	·	·	·	·	·	·	·	·
Cc1ccc2c(c1)sc1nc(=O)n(-c3ccc(Cl)c(Cl)c3)c(=O)n12	?	–	–	–	–	–	·	·	·	·	–	ELG1 FLuc counter=–;FLuc biochem=–
COC(=O)Cn1c2[n+](c3ccccc31)CC(O)CS2 (stereo unspecified)	?	–	–	–	–	–	–	–	–	–	–	ELG1 FLuc counter=–;FLuc biochem=–
COc1cccc2cc(-c3cc(=O)oc4ccc(OCC(C)=O)cc34)oc12	2.59µM	–	–	·	–	–	6.28µM	11.2µM	–	–	?
O=C(NC1CCCC1)c1cc2ccccc2o1	?	?	–	·	?	?	·	·	·	·	·
CN(C)S(=O)(=O)c1cc(NC(=O)CN2CCOCC2)ccc1Cl	–	–	–	–	–	–	·	·	·	·	·
O=C(CSc1nncn1-c1ccccc1)NC1CCCCC1	–	–	–	–	–	–	·	·	·	·	·
CC(C)(C)C1CCC(CN2C(Nc3ccccc3)=NC[C@@H]2Cc2ccccc2)CC1 (stereo partly specified)	–	–	·	·	·	·	·	·	·	·	·
CCOc1ccc(C(C(=O)NCC2CCCO2)N(C(=O)c2snc(C(N)=O)c2N)c2ccc3c(c2)OCCO3)cc1 (stereo unspecified)	3.3µM	–	–	·	–	–	1.3µM	–	?	–	–
O=C(Nn1c(SCc2cccc([N+](=O)[O-])c2)nc2ccccc2c1=O)c1ccccc1	?	–	–	?	?	–	·	·	·	·	·
CCCn1c(N2CCN(CC(=O)c3c(C)n(C)c4ccc(OC)cc34)CC2)nc2c1c(=O)[nH]c(=O)n2C	1.46µM	–	–	–	–	–	3.54µM	?	?	–	?	ELG1 FLuc counter=–;FLuc biochem=–
CC(N)=Nc1ccc([N+](=O)[O-])cc1	–	–	–	–	–	–	·	·	·	·	·
Fc1ccccc1-c1csc(=Nc2cccnc2)n1CCCn1ccnc1	10µM	–	–	–	–	–	13µM	20µM	–	22µM	?	ELG1 FLuc counter=–;FLuc biochem=?
O=C(CCNNC(=O)c1ccncc1)NCc1ccccc1	–	–	–	–	–	–	·	·	·	·	·
COC(=O)c1c(NC(=O)CN(c2ccccc2)S(C)(=O)=O)sc2c1CCCC2	?	–	–	–	–	–	·	·	·	·	·
COc1ccc(/C=C/C(=O)NC2CCCCC2C)cc1 (stereo unspecified)	–	–	–	·	–	–	·	·	·	·	·
Clc1ccccc1C1=Nn2c(nnc2-c2ccncc2)SC1	4.61µM	–	–	·	–	–	3.15µM	6.29µM	–	–	–	ELG1 FLuc counter=?;FLuc biochem=–
CC1=NN(C(N)=S)C(=O)C1N=Nc1ccccc1C(=O)O (stereo unspecified)	–	–	–	·	–	–	·	·	·	·	·
COCCCNc1nc(N)c([N+](=O)[O-])c(Nc2cc(OC)ccc2OC)n1	1.83µM	?	–	·	–	–	1.12µM	?	?	–	–
CC(=O)Nc1ccc(Nc2nc(C)cc(C)n2)cc1	–	–	–	·	–	–	·	·	·	·	·
SMILES	ELG1 repair inh	ELG1 genotox	NPC1 prom act	SMN2 splice up	FLuc counter	Rab9 promoter act	ELG1 Luc conf	ELG1 MMS Luc	ELG1 5FU viab	ELG1 MMS cell	Cell viab unstim	others
Cc1ccc(C(=O)Nc2cccc3[nH]c(C(F)(F)F)nc23)cc1	?	–	–	·	?	–	16µM	7.9µM	–	8.9µM	?
O=C(C1CCCN(c2ncnc3c2nc2n3CCCCC2)C1)N1CCN(c2ccccc2F)CC1 (stereo unspecified)	9.2µM	–	–	·	–	–	11µM	25µM	–	–	?	ELG1 FLuc counter=–;FLuc biochem=–
C=CCc1c(OC(C)=O)c2ccccc2n(C)c1=O	3.26µM	–	–	–	–	–	?	7.05µM	–	9.96µM	?
O=C(NN=C1C2CC3CC1CC(Cl)(C3)C2)c1cccs1	?	?	–	–	?	–	·	·	·	·	·
NC(=O)c1ccc(N2CCN(c3ccc(O)cc3)CC2)c([N+](=O)[O-])c1	4.1µM	–	–	–	–	–	6.3µM	–	?	?	–
CCOC(=O)c1sc(NC(=O)CSc2ncccn2)nc1C	–	–	–	·	–	–	·	·	·	·	·
COc1ccc(/C=N/n2c(N)c(S(=O)(=O)c3cccs3)c3nc4ccccc4nc32)cc1OC	2.59µM	–	–	–	–	–	3.15µM	–	?	–	–
Cn1cccc1C(=O)OCC(=O)Nc1ccc2c(c1)OCCO2	?	1µM	·	·	·	·	·	·	·	·	?	ELG1 FLuc counter=–;FLuc biochem=2.1µM
COc1cc(C(=O)Nc2ccccc2NC(=O)c2cc(OC)c(OC)c(OC)c2)cc(OC)c1OC	3.3µM	–	–	·	–	–	3.1µM	–	?	–	?
Cc1cc(S(=O)(=O)Nc2nc(CN3CCOCC3)nc3sc4c(c23)CCCC4)ccc1F	–	–	–	–	–	–	–	–	–	–	–	ELG1 FLuc counter=–;FLuc biochem=–
